TGFb inhibitor: qHTS for Inhibitors of TGF-b; AID 588855, 2011; HepG2 CAGA-GFP TGF-b/SMAD3 reporter, GFP fluorescence, 18 h; TGF-beta stimulated, 500 pg/mL final; 410,000 tested, 1.2% active; Potency, µM (top dose mostly 46.1 µM), actives largely listed as inhibitors; also: nearly all actives have a fitted effect of over 65% in size
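Cell-based qHTS in HEPG2 carrying a CAGA-GFP Smad reporter; compounds added before 500 pg/mL final TGF-beta, 18 h incubation at 37 degrees C, GFP fluorescence quantified per cell by imaging cytometry.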
ATXN2 expr inh: Primary qHTS for Inhibitors of ATXN expression; HEK-293 ATXN2-luciferase reporter, luminescence, 24 h; AID 1745845, 2022; 360,000 tested, 0.72% active; Potency, µM (highest dose often 57 µM), actives largely listed as inhibitors; also: nearly all actives have a fitted effect of over 55% in size
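qHTS (up to 57 uM final) was run with 24 h compound exposure of reporter cells at 37 °C. Each well was multiplexed: SteadyGlo luminescence measured ATXN2-luciferase expression after a fluorogenic Gly-Phe-AFC viability readout (25 uM final).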
HepG2 viability: qHTS for Inhibitors of TGF-b: Cytotox Counterscreen. HepG2 CAGA-GFP viability, ATP luminescence, 18 h. Potency, µM (titrated, usually from 46.1 µM), actives largely listed as cytotoxic. 410,000 tested, 0.76% active
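CellTiter-Glo luminescence gave cytotoxicity after 18 hours at 37 degrees C. The cells were HepG2 CAGA-GFP in 1% FBS DMEM, stimulated with 500 pg/mL TGF-beta after compound addition. %Activity was normalised to no-cell wells (complete cell-killing) and DMSO (no toxicity), and curves were fitted and classified.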
ATXN viability: Viability Counterscreen for Primary qHTS for Inhibitors of ATXN expression; AID 651635, 2014; Potency, µM (series often up to 56.7 µM), usual class: cytotoxic; 400,000 tested, 0.49% active; S2 cells (HEK-293 line with an ATXN2-luciferase reporter) viability, CellTiter-Fluor protease fluorescence, 24 h; also: nearly all actives have a fitted effect of over 40% in size
LDHA inh: qHTS assay for inhibitors of human lactate dehydrogenase | purified LDHA, NADH/diaphorase-resazurin fluorescence; active compounds read low | 480,000 tested, 0.15% active | L-lactate dehydrogenase A chain (Homo sapiens), P00338 | activity change, % (values are at about 110 or 230 µM) | AID 1347041, 2019; in the data active = activity change below about -30%; inconclusive = mostly about -25% to -30%
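LDH5 2 nM; NADH 0.06 mM, pyruvate 0.2 mM; 200 mM Tris pH 7.4, EDTA, Tween-20; 5 min RT. Detection: diaphorase 0.133 mg/mL + resazurin 37 µM, fluorescence ex540/em590 at 0 and 20 min; normalized to enzyme-free and DMSO wells.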
IDH1 R132H inh: qHTS for Inhibitors of mutant isocitrate dehydrogenase 1 (IDH1): qHTS; Isocitrate dehydrogenase [NADP] cytoplasmic (Homo sapiens), O75874; Potency, µM (doses to about 76.6 µM), hits mostly inhibitors; IDH1-R132H enzyme, NADPH consumption, diaphorase/resazurin fluorescence; 390,000 tested, 0.093% active; also: nearly all actives have a fitted effect of over 65% in size
Target sequence (O75874 whole entry R132H, stated change not applied): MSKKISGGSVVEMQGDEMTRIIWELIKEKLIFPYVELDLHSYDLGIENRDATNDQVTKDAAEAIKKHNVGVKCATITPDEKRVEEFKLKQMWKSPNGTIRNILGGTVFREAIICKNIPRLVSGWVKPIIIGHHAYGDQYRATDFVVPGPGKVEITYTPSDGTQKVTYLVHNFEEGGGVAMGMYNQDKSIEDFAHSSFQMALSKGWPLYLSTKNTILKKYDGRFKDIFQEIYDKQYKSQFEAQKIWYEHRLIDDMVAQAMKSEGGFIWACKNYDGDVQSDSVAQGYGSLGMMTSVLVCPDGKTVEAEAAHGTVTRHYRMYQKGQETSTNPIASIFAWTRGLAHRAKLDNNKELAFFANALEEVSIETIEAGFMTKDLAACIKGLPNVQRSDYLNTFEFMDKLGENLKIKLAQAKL
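IDH1-R132H (0.5 ug/mL) preincubated 30 min with compound, then NADPH (0.016 mM) and alpha-KG (2 mM) added; 80 min at RT, pH 7.5. Remaining NADPH coupled via diaphorase/resazurin to fluorescence (540/590 nm); concentration-response curves normalized to no-enzyme control.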
A number is an active result. Sampled rows, rich in hits. Any-hit rate of the full collection: about 2.2%. Unless noted, calls follow the shape of the dose curve; as a rule, active = well fitted curve in the direction sought with a large enough effect; inconclusive = small, poorly fitted or top-dose-only effect, or another doubt; inactive = no such curve, though single readings can be large; an effect the other way counts as inactive or inconclusive.

`O=S(=O)(c1ccccc1)c1ccc(NCc2ccco2)cc1` gave TGFb inhibitor inactive, ATXN2 expr inh inactive, HepG2 viability inactive, ATXN viability inactive, LDHA inh inactive and IDH1 R132H inh inactive.
For COc1ccccc1NC(=O)N(Cc1ccc2c(c1)OCO2)Cc1nc2ccccc2c(=O)[nH]1 the results were TGFb inhibitor inactive, ATXN2 expr inh inactive, HepG2 viability inactive, ATXN viability inactive, LDHA inh inactive and IDH1 R132H inh inactive.
COc1cccc(/C=N/NC(=S)NC2CC3CC2C2C=CCC32)c1O (centres undefined) was read as TGFb inhibitor inactive, ATXN2 expr inh inactive, HepG2 viability inactive, ATXN viability inactive, LDHA inh inactive and IDH1 R132H inh inactive.
Screening O=C(COC(=O)Cc1ccccc1F)Nc1cccc(F)c1 returned TGFb inhibitor inactive, ATXN2 expr inh inactive, HepG2 viability inactive, ATXN viability inactive, LDHA inh inactive and IDH1 R132H inh inactive.
Cc1ccc(-c2csc3ncnc(N4CCc5ccccc5C4)c23)cc1 was read as TGFb inhibitor inactive, ATXN2 expr inh inactive, HepG2 viability inactive, ATXN viability inactive, LDHA inh inactive and IDH1 R132H inh inactive.
`CCCc1cc(=O)oc2c3c(c4c(c12)OC(C)(C)C=C4)OC(C)C(C)C3O` (centres undefined) gave TGFb inhibitor inconclusive, ATXN2 expr inh inconclusive, HepG2 viability 7.94µM, ATXN viability inconclusive, LDHA inh inactive and IDH1 R132H inh inconclusive.
For Cc1cc(C)cc(OCC(=O)NC2CCCc3ccccc32)c1 (centres undefined) the results were TGFb inhibitor inactive, ATXN2 expr inh inactive, HepG2 viability inactive, LDHA inh inactive and IDH1 R132H inh inactive.
Screening COc1cccc(C(=O)NC2CC3CCCC(C2)N3CC(=O)Nc2ccccc2C(F)(F)F)c1 (centres undefined) returned TGFb inhibitor inconclusive, ATXN2 expr inh inconclusive, HepG2 viability inactive, ATXN viability inconclusive, LDHA inh inactive and IDH1 R132H inh inactive.
COc1ccc(OC)c(NC(=O)c2nc(S(=O)(=O)Cc3ccc(F)cc3)ncc2Cl)c1 was read as TGFb inhibitor 6.3µM, HepG2 viability 8.9µM, LDHA inh inactive and IDH1 R132H inh inactive.
For CCn1c(CNC(=O)c2ccc(OC)cc2)nnc1SCC(=O)c1ccc(Br)cc1 the results were LDHA inh inactive.
Screening CCCC(=O)NC(NC(=S)Nc1ccc(N=Nc2ccccc2)cc1)C(Cl)(Cl)Cl (centres undefined) returned TGFb inhibitor inconclusive, ATXN2 expr inh inconclusive, HepG2 viability inactive, LDHA inh inactive and IDH1 R132H inh inactive.
For Cc1ccc(NC(=O)COC(=O)c2ccc3c(c2)OCCO3)cc1 the results were TGFb inhibitor inactive, ATXN2 expr inh inactive, HepG2 viability inactive, ATXN viability inactive, LDHA inh inactive and IDH1 R132H inh inactive.
N#Cc1cccc(Oc2ccccc2-c2ccccc2Oc2cccc(C#N)c2C#N)c1C#N was read as LDHA inh inactive.
O=C(CNC(=O)c1ccccc1)N/N=C/c1ccc([N+](=O)[O-])s1 was read as TGFb inhibitor 11.2µM, ATXN2 expr inh inconclusive, HepG2 viability 14.1µM, ATXN viability inconclusive, LDHA inh inactive and IDH1 R132H inh inactive.
For Cc1ccccc1OCC(O)Cn1c(=N)n(CCN2CCCCC2)c2ccccc21 (centres undefined) the results were HepG2 viability 16µM and LDHA inh inactive.
For Nc1ncn([C@@H]2O[C@H](CO)[C@@H](O)[C@@H]2O)c(=O)n1 the results were ATXN2 expr inh 5.44µM.
